High-throughput results (PubChem BioAssay)
Only some compounds are listed: those with a hit (about 7.3% of all), similar ones and a draw of the others.
HCV inhibitor – blocks hepatitis C virus. Huh7.5.1 HCVcc-Cre infection, luciferase reporter, 44 h. Potency, µM (top dose mostly 41.8 µM), inactives show at the highest dose activity change, negative = inhibition, most hits filed as inhibitors. 3.4% of 340,000 active. AID 651820; note: potency is the fitted concentration of half-maximal effect; % is set by controls: 0 for no effect and ±100 for the full control effect
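Infectious HCV cell culture screen: compound-treated cells (1,000/well, pre-plated 4 h) are infected with HCVcc-Cre at roughly 0.5 moi and grown 44 h. Infection is quantified by luciferase signal after 15 min substrate incubation at room temperature.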
AmpC no deterg – blocks E. coli AmpC beta-lactamase in detergent-free assay; Potency, µM (titrated, usually from 57.1 µM), for inactives: at the top dose activity change, negative = inhibition, most hits filed as inhibitors; AmpC nitrocefin hydrolysis, absorbance 480 nm, 0.0001% Triton; 0.52% of 330,000 active;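 note: potency is the fitted concentration of half-maximal effect; plate controls were no compound for no effect and no enzyme for full effect; nearly all actives have a fitted effect of over 20% in size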
Target sequence (P00811 whole entry, looked up): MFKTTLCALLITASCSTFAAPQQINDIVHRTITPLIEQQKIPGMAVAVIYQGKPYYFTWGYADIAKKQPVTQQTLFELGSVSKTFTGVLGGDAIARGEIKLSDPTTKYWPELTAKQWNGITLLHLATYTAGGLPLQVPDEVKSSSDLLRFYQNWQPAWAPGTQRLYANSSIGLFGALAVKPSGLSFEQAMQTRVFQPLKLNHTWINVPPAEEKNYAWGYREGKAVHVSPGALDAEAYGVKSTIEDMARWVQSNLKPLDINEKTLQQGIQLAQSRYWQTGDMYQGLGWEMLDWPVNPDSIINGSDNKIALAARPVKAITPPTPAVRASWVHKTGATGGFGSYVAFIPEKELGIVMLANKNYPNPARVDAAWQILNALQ
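20 mM phosphate pH 7.0 + 0.01% (detergent screen) or 0.0001% Triton X-100; 5.3 nM AmpC reagent; cpd preinc 15 min RT; nitrocefin (800 uM stock) to start; A480 q20 s × 4 min; Activity was normalised to no-enzyme and no-compound control wells.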
HCMV antiviral – inhibitors of human cytomegalovirus | activity change, negative = inhibition, % at 57.5 µM | HFF cells, HCMV-luciferase reporter, 72 h; hits give low values | 4.5% of 410,000 active | AID 1259415; in the data active = activity change below about -60%; inconclusive = no clear call, values can overlap the other calls; inactive = above about -39%; note: % is set by controls: 0 for no effect and ±100 for the full control effect
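Luciferase read-out from HCMV-luciferase-infected HFFs (MOI 1 PFU/cell) 72 h post infection at 37C; compounds added after 16 h cell attachment; activity normalized between buffer-only basal and Salinomycin (10uM) inhibitor controls.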
FMDV inh – antivirals against foot and mouth disease virus. FMDV antiviral cell-based qHTS. Potency, µM (highest dose often 57.9 µM), inactives show at the top dose activity change, negative = inhibition, usual class: inhibitors. 1.2% of 410,000 active; calls by dose curve; tested in HEK293T cells; note: read-out not given here; potency is the fitted concentration of half-maximal effect; % is set by controls: 0 for no effect and ±100 for the full control effect; nearly all actives have a fitted effect of over 45% in size
AmpC inh detg – blocks E. coli AmpC beta-lactamase in detergent assay. 0.041% of 370,000 active. P00811. AmpC hydrolysis of nitrocefin, absorbance 480 nm, 0.01% Triton. Potency, µM (titrated, usually from 114 µM), for the others: top-dose activity change, negative = inhibition, hits mostly inhibitors;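 note: potency is the fitted concentration of half-maximal effect; 0% = no-compound wells and -100% = no-enzyme wells; nearly all actives have a fitted effect of over 25% in size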
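AmpC (5.3 nM in the dispensed reagent) in 20 mM phosphate pH 7.0 with 0.01% (detergent screen) or 0.0001% Triton X-100 was preincubated with compounds for 15 min at room temperature. Nitrocefin was then added from an 800 uM solution, and hydrolysis was followed at 480 nm.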
HCV inh confirm – confirmation of hepatitis C virus inhibitors. AID 720575. 78% of 640 active. Potency, µM (titrated, usually from 41.8 µM), for inactives: at the top dose activity, negative = inhibition, most hits filed as inhibitors. HCVcc-Cre infectious virus cell assay, luciferase, inhibition. shares compounds with HCV inhibitor; note: potency is the fitted concentration of half-maximal effect; nearly all actives have a fitted effect of over 80% in size
HCV host tox – toxic to HCV host cells, flagging false HCV inhibitors. shares compounds with HCV inhibitor. HCV host cell line cytotoxicity counterscreen. Potency, µM (highest dose often 41.8 µM), inactives show top-dose activity change, negative = cytotoxicity, actives largely listed as inhibitors. 22% of 640 active. AID 720576;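 note: potency is the fitted concentration of half-maximal effect; 44 h compound exposure; % is set by controls: 0 for no effect and ±100 for the full control effect; nearly all actives have a fitted effect of over 55% in size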
The depositor's hits bear a star; ? = inconclusive; nt = no result given; [ ] = remark or other dose. Unless noted, calls come from the whole dose curve; as a rule, active = well fitted curve in the direction sought with a large enough effect; inconclusive = small, poorly fitted or top-dose-only effect, or another doubt; inactive = no such curve, though single readings can be large; an effect the other way counts as inactive or inconclusive.

SMILES | HCV inhibitor | AmpC no deterg | HCMV antiviral | FMDV inh | AmpC inh detg | HCV inh confirm | HCV host tox
CN1CCN(c2ccc(CNS(=O)(=O)Cc3cccc(C(F)(F)F)c3)cc2)CC1 | 5.6µM* | 0% | ? | ? | 7% | 5.6µM* | 2.5µM*
Cc1ccc(Nc2c(-c3ccc(C)cc3)nc3c(C)cccn23)cc1 | nt | nt | 5 | -13% | 7% | nt | nt
CCC(=O)NC(c1cccs1)c1cc(Cl)c2cccnc2c1O (stereo not given) | 4µM* | 26% | ? | -15% | -6% | 7µM* | 11µM*
COCCN(C(=O)COC(=O)/C=C/c1ccc(OC)c(OC)c1)c1c(N)n(Cc2ccccc2)c(=O)[nH]c1=O | ? | 49% | -29 | 4% | -19% | ? | 27%
COCCCNCCOCCOc1ccccc1-c1ccccc1 | 7.9µM* | 68% | -36 | 12% | 3% | ? | ?
c1ccc(Nc2nc(-c3ccncc3)nc3ccccc23)cc1 | ? | -21% | 38 | ? | ? | 5µM* | -95%
O=[N+]([O-])c1cc2c(cc1[N+](=O)[O-])OCCOCCOCCOCCO2 | 6.3µM* | -10% | 90 | -18% | 4% | ? | -15%
COc1ccc(CNC(=O)C2CCCN(c3nnc(C)c4c(C)n(-c5ccc(C)cc5)nc34)C2)cc1 (stereo not given) | nt | nt | -24 | -5% | -2% | nt | nt
O=C(NCc1ccc2c(c1)OCO2)C1CCN(C(=O)Nc2ccc(Cl)cc2)CC1 | ? | -25% | 63 | 0% | -2% | 13µM* | -1%
C=CCc1ccccc1OCCOc1ccc([N+](=O)[O-])cc1/C=N/NC(N)=O | 0% | -23% | 13 | ? | -1% | nt | nt
Cc1ccc(C)c(NC(=O)c2cnn(-c3ccc(F)cc3F)c2C2CCNCC2)c1 | nt | nt | 12 | -14% | -2% | nt | nt
COc1cc(C(=O)NCc2nc(-c3ccc(Cl)cc3)no2)cc(OC)c1OC | nt | nt | ? | -9% | 0% | nt | nt
N#CCCN(Cc1cccnc1)CN1C(=O)c2ccccc2C1=O | nt | nt | ? | 0% | nt | nt | nt
COc1ccc(-c2cc(-c3ccccc3)c(C#N)c(SCC(=O)Nc3ncc(C)s3)n2)cc1 | 4.5µM* | -34% | -12 | -9% | -1% | 20µM* | 9%
O=C(Nc1cc(Br)ccc1O)c1cnn2c(C(F)F)cc(C3CC3)nc12 | ? | ? | -7 | -15% | -7% | 7µM* | -95%
COc1ccccc1C1CN(CC(=O)NCC2OCCc3ccccc32)Cc2ccccc2O1 (stereo not given) | nt | nt | nt | -6% | nt | nt | nt
O=C(c1ccco1)N1CCN(C(=O)c2cc(-c3ccccc3)nc3ccccc23)CC1 | -4% | 67% | 69 | 8% | ? | nt | nt
CCCc1cc2c(=O)c(-c3ccc4c(c3)OCCO4)c(C)oc2cc1OS(C)(=O)=O | 2.2µM* | 22% | ? | ? | 0% | 11µM* | -33%
COc1ccc(OCCSc2nc3ccccc3n2CC(=O)O)cc1 | -8% | -17% | -15 | -18% | -5% | nt | nt
O=C1COc2ccc(C(=O)CSc3ccccc3C(=O)O)cc2N1 | 5% | -13% | -12 | -14% | -8% | nt | nt
COc1ccc(CCNC(=O)c2ccc3c(c2)ncn3-c2ccc(C)cc2C)cc1OC | nt | nt | -22 | -14% | 4% | nt | nt
CCOC(=O)c1c(CN2CCN(CCO)CC2)n(C)c2cc(Br)c(OC)cc12 | 2.8µM* | 173% | -18 | -1% | ? | 10µM* | 19%
Cc1cccc(-n2c(/C=C\c3cccc(Br)c3)nc3ccccc3c2=O)c1 | nt | nt | -32 | ? | -6% | nt | nt
COc1ccc(CNc2ncnc3cc(Cl)ccc23)cc1 | 8.9µM* | -32% | -65* | ? | -6% | 25µM* | ?
COc1ccc(CNc2cccc3[nH]c(C(F)(F)F)nc23)cc1OC | 5.6µM* | -11% | 2 | -24% | 3% | 22µM* | 3%
SMILES | HCV inhibitor | AmpC no deterg | HCMV antiviral | FMDV inh | AmpC inh detg | HCV inh confirm | HCV host tox
CCOc1ccccc1C(=O)Nc1ccc2nc(N3CCN(c4ncccn4)CC3)cc(C)c2c1 | 2.2µM* | nt | nt | 8.9µM* | nt | 5µM* | -79%
COc1ccc(C2OC(CCc3ccccc3)CC3=C2C(=O)OC(C)(C)O3)cc1 (stereo not given) | nt | nt | 4 | -6% | nt | nt | nt
CCOC(=O)/C(C#N)=C/c1c(Oc2cccc(C)c2)nc2c(C)cccn2c1=O | 43% | -21% | -20 | -14% | -3% | nt | nt
CCC(=NCc1cc(OC)cc(OC)c1)c1c(O)n(C2CCCCC2)c(=O)[nH]c1=O | ? | -8% | 13 | ? | -1% | nt | nt
CCn1c(SCC(=O)c2ccccc2)nc2c(c1=O)SC(C)C2 (stereo not given) | ? | 2% | -21 | -12% | 3% | ? | 22%
Cc1ccc(N(C(=O)CCl)C(C(=O)NC2CCCCC2)c2cccnc2)cc1C (stereo not given) | 0.89µM* | 175% | -99* | 7.9µM* | -6% | 0.5µM* | 0.4µM*
Cc1cc(C[n+]2ccccc2)c2nsnc2c1 | ? | -16% | ? | nt | ? | 3.5µM* | 13µM*
CC(C)N1CCC(N2CCN(Cc3ccc(-c4ccccc4Cl)o3)CC2CCO)CC1 (stereo not given) | 4µM* | 41% | -31 | -20% | 2% | 6.3µM* | 28%
Cc1ccc(CSc2nccc(-c3c(C)nc4ccccn34)n2)cc1 | 5.6µM* | 78% | 4 | ? | -1% | 25µM* | -44%
CC1(C)CC(=O)c2c(O)cc(OCC(=O)Nc3ccc(CCO)cc3)cc2O1 | 5µM* | -5% | -25 | 0% | ? | 14µM* | 15%
Cc1cccc(N2CCN(CC(=O)N(C3CCCC3)C3CCS(=O)(=O)C3)CC2)c1C (stereo not given) | 14% | 142% | -2 | -25% | 5% | nt | nt
Cc1cc(=O)oc2c3c(cc(OCC(=O)Nc4ccc(CCO)cc4)c12)OC(C)(C)CC3 | 0.71µM* | 133% | 4 | -20% | ? | 22µM* | 31%
COC(=O)c1c(OCc2ccccn2)cc(=O)n2c1CCN(Cc1cccc(C(F)(F)F)c1)CC2 | nt | nt | nt | -15% | nt | nt | nt
COc1nc(Nc2nc3ccccc3c(=O)[nH]2)nc2ccc(C)cc12 | 3.2µM* | -8% | -100* | 45% | 2% | 7µM* | ?
COc1cccc(C(=O)Nc2ccc3nc(N4CCOCC4)cc(C)c3c2)c1 | ? | 98% | -9 | -9% | ? | 2.8µM* | 17%
